Data on 41 compounds can be found in PubChem BioAssay (NCATS).

Usually viability stands for a read-out of living cells in per cent, often relative to untreated cells.

The target of test [1] is Aldehyde dehydrogenase, mitochondrial (Homo sapiens) (UniProt P05091). In words: qHTS for Inhibitors of the Aldehyde Dehydrogenase Family (ALDH2) Confirmatory screens (AID 2061303; active = well fitted inhibition curve with a large enough effect; title and protocol of this record describe different tests; also: nearly all actives have a fitted effect of over 45% in size; also: potency is read from the fitted curve at half-maximal effect). (Quantitative high-throughput screening tests each substance at several concentrations.)
Test [2] in a line: qHTS for Inhibitors of the Aldehyde Dehydrogenase Family (ALDH1A2, ALDH1A3, ALDH2, ALDH3A1) (AID 2061307). Also: nearly all actives have a fitted effect of over 50% in size. As to Potency: test system not described further here; potency is read from the fitted curve at half-maximal effect.
In test [3] the target is Aldehyde dehydrogenase, mitochondrial (Homo sapiens) (UniProt P05091). The test is described as follows: qHTS for Inhibitors of the Aldehyde Dehydrogenase Family (ALDH2) Primary screen (AID 2061308). Also: nearly all actives have a fitted effect of over 55% in size. Also: potency is read from the fitted curve at half-maximal effect.
For test [4], the target named is Retinal dehydrogenase 2 (Homo sapiens) (UniProt O94788). In words: qHTS for Inhibitors of the Aldehyde Dehydrogenase Family (ALDH1A2) Confirmation screens (AID 2061314). Also: nearly all actives have a fitted effect of over 65% in size. Also: potency is read from the fitted curve at half-maximal effect.
Test [5] concerns the target Retinaldehyde dehydrogenase 3 (Homo sapiens) (UniProt P47895). The test is described as follows: qHTS for Inhibitors of the Aldehyde Dehydrogenase Family (ALDH1A3) Primary screen (AID 2061315). Also: potency is read from the fitted curve at half-maximal effect.
For test [6] the target is unchanged. The test is described as follows: qHTS for Inhibitors of the Aldehyde Dehydrogenase Family (ALDH1A3) Confirmatory screens (AID 2061311). Also: nearly all actives have a fitted effect of over 60% in size. Also: potency is read from the fitted curve at half-maximal effect.
The target of test [7] is Aldehyde dehydrogenase 1A1 (Homo sapiens) (UniProt P00352). The test is described as follows: qHTS for Inhibitors of the Aldehyde Dehydrogenase Family (ALDH1A1) Confirmatory screens (AID 2061316). Also: nearly all actives have a fitted effect of over 65% in size. Also: potency is read from the fitted curve at half-maximal effect.
A short description of test [8]: BET inhibitor-based combinations targeting novel dependencies in MECOM-rearranged (r) AML: SET-2 cell line (AID 2202231).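 Also: plate controls were DMSO treated cells for no effect and wells without cells for full effect; nearly all actives have a fitted effect of over 35% in size.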 Conditions: SET-2 AML cells viability, CellTiter-Glo luminescence, 48 h; viability: hits give low values, series mostly up to about 46 µM. Put shortly: (§1)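 A 48 hr incubation preceded viability reading by CellTiter-Glo, with 15 min room-temperature development. Dose series had 11 points; normalization used DMSO and empty wells; AUC was computed and mean-centered per line as Z-AUC.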

The nature of test [9]: BET inhibitor-based combinations targeting novel dependencies in MECOM-rearranged (r) AML: OCI-AML3 cell line (AID 2202232).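 Also: series mostly up to about 46 µM; plate controls were DMSO vehicle wells for no effect and wells without cells for full effect; nearly all actives have a fitted effect of over 35% in size.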 Conditions: Potency: OCI-AML3 viability. Put shortly: as §1
Test [10] in a line: BET inhibitor-based combinations targeting novel dependencies in MECOM-rearranged (r) AML: UCSD-AML1 cell line (AID 2202235).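 Also: series mostly up to about 46 µM; plate controls were DMSO vehicle wells for no effect and blank wells for full effect; nearly all actives have a fitted effect of over 40% in size.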 Put shortly: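 Each compound is tested in an 11-point concentration series against 500 seeded cells/well for 48 hr. The luminescent viability signal is normalized to DMSO and blank wells, then reduced to AUC and a cell-line-centred Z-AUC.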
The nature of test [11]: BET inhibitor-based combinations targeting novel dependencies in MECOM-rearranged (r) AML: AML-191 cell line (AID 2202236;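 also: plate controls were vehicle wells for no effect and wells without cells for full effect; nearly all actives have a fitted effect of over 35% in size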). Put shortly:
as §1

The nature of test [12]: BET inhibitor-based combinations targeting novel dependencies in MECOM-rearranged (r) AML: AML-194 cell line (AID 2202237;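 also: plate controls were vehicle wells for no effect and wells without cells for full effect; nearly all actives have a fitted effect of over 40% in size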). Put shortly:
as §1

The structures appear in SMILES notation. Results filed as inconclusive are left out. Values without a mark were called inactive. The source made the active and inactive calls. Unless noted, calls follow the shape of the dose curve; as a rule, active = well fitted curve in the direction sought with a large enough effect; inconclusive = small, poorly fitted or top-dose-only effect, or another doubt; inactive = no such curve, though single readings can be large; an effect the other way counts as inactive or inconclusive.

Regarding `O=S1(=O)N=C(Oc2ccccc2F)c2ccccc21`, the Potency entry in [1], in [2], in test [3], in test [4] and in test [5] was “inactive” in each case.

With `Cc1cc(=O)oc2c(C=O)c(O)ccc12`, the Potency entry in test [1], in test [2] and in [3] was “inactive” each time. Also, the values for the Potency in [6] and in [7] were 12.7 µM (active) and 8.96 µM (active), respectively.

As for `CN(Cc1cccs1)c1ncnc2ccc(-c3ccc4cnn(C)c4c3)cc12`, the Potency entry in test [1], in [2], in test [3], in test [6], in [5] and in test [7] was “inactive” each time.

Take `O=C1c2ccccc2C(=O)N1Cc1cccnc1`: the Potency result in [1], in [2], in test [3], in [4], in [5] and in test [7] was “inactive” in each case.

With `NC1CCN(c2nc(-c3ccc(Br)cc3)cs2)CC1`, the Potency entry in test [1], in test [2], in test [3], in test [4], in test [5] and in test [7] was “inactive” throughout.

Consider `CC1(C)CC2CC(C)(CN2S(=O)(=O)c2ccc(C(=O)Nc3cccc(S(=O)(=O)N4CCOCC4)c3)cc2)C1` (stereo not given), for which the values for the Potency in [1], in test [2] and in [4] were 0.355 µM (active), 0.447 µM (active) and 8.96 µM (active), respectively. Moreover, the Potency result in [3], in [5] and in [7] was “inactive” each time.

For `CC(=O)Nc1ccc(OC2=NS(=O)(=O)c3ccccc32)cc1`, the Potency result in test [1], in test [2], in [3], in [4], in test [5] and in test [7] was “inactive” each time.

With `O=C(Nc1cccc([S+](=O)([O-])Nc2ccccc2F)c1)c1ccccc1`, the Potency result in test [1], in test [2], in [3], in [4], in test [5] and in test [7] was “inactive” each time.

For the compound `CN(Cc1ncc[nH]1)c1ncnc2ccc(-c3ccc4c(c3)OCO4)cc12`, the Potency entry in test [1], in test [2], in test [3], in [4], in [5] and in test [7] was “inactive” in each case.

Take `Cc1cccc(-n2cnc3cc(C(=O)N4CCC(Br)CC4)ccc32)c1`: the Potency entry in test [1], in [2], in test [3], in test [4] and in test [5] was “inactive” each time.

In the case of `CCCCNc1nc(C#N)nc(Nc2ccccc2)n1`, the figures for the Potency in test [1] and in [2] were 2.51 µM (active) and 0.501 µM (active), respectively. The Potency entry in [3], in [4] and in test [5] was “inactive” in each case.

As to `Cc1ccc(OCCn2c(CCNC(=O)c3cccs3)nc3ccccc32)cc1`, the Potency result in test [1], in test [2], in test [3] and in test [5] was “inactive” in each case. The Potency in test [4] was 31.8 µM (active); in test [7] it was 12.7 µM (active).

Regarding `O=C(Cc1ccc(Cl)c(Cl)c1)Nc1ccc(S(=O)(=O)O)cc1`, the Potency result in test [1], in [2], in [3], in test [4], in test [5] and in [7] was “inactive” each time.

As to `O=C(CCCc1ccc2cccnc2n1)NCc1cc(-c2ccc(F)c(C(F)(F)F)c2)no1`, the Potency result in test [1], in [2], in test [3], in test [4], in test [5] and in [7] was “inactive” each time. Moreover, the Potency result in [9], in [10], in test [11] and in [12] was “inactive” in each case. Further, in test [8], the viability was 106%.

In the case of `O=C1NS(=O)(=O)c2cc(Br)ccc21`, the Potency entry in test [1], in test [2], in [3], in [4], in test [5] and in [7] was “inactive” throughout.

On to `O=c1c2ccccc2nc2sc(Nc3cccc(N4CCNCC4)c3)nn12`, for which the Potency entry in test [1], in test [2], in test [3] and in test [5] was “inactive” each time. In addition, the values for the Potency in test [4] and in test [7] were 10.1 µM (active) and 12.7 µM (active), respectively.

For the compound `O=C(/C=C/c1ccc2c(c1)OCO2)Nc1cccc([S+](=O)([O-])Nc2ccccc2F)c1`, the Potency result in test [1], in test [2], in test [3], in test [4], in test [5] and in [7] was “inactive” in each case.

Take `COc1cc(/C=C/c2cc(O)cc(O[C@@H]3O[C@H](CO)[C@@H](O)[C@H](O)[C@H]3O)c2)ccc1O`: the Potency result in test [1], in [2], in test [3], in [4] and in [7] was “inactive” in each case. For the same compound, the Potency in test [5] is 6.31 µM (active).

As to `Nc1ccc2c(c1)S(=O)(=O)NC2=O`, the Potency result in test [1], in test [2], in test [3], in test [4], in [5] and in test [7] was “inactive” throughout.

As to `O=C(O)c1ccccc1OC1=NS(=O)(=O)c2ccccc21`, the Potency entry in test [1], in test [2], in test [3], in test [4], in test [5] and in [7] was “inactive” in each case.

Take `CCCc1nnc(-c2cnn(C)c2N)n1CCCn1ccnc1`: the Potency entry in test [1], in [2], in test [3], in [4], in test [5] and in test [7] was “inactive” throughout.

With `O=C1CC(c2ccccc2)Cc2[nH]c(=O)c(-c3nc(-c4ccc(F)cc4)cs3)cc21` (stereo not given), the Potency result in [1], in [2], in test [3], in [4] and in test [5] was “inactive” each time.

Consider `Cc1c(Cl)cccc1NS(=O)(=O)c1cc2c(cc1Cl)CCC(=O)N2`, for which the Potency result in test [1], in test [2], in test [3], in test [5] and in test [7] was “inactive” each time. The Potency in [4] was 12.7 µM (active).

For the compound `N=c1c2c(ncn1-c1ccccc1)Oc1ccc3ccccc3c1C2c1ccc2c(c1)OCCO2` (stereo not given), the Potency entry in test [1], in test [2], in test [3], in test [4], in test [5] and in test [7] was “inactive” throughout.

Turning to `O=C(Nc1ccc(Cl)c(Cl)c1)Nc1ccc(-c2ccncc2)s1`, the Potency entry in test [1], in [2], in test [3], in test [4] and in test [5] was “inactive” each time. The Potency in [7] was 8.96 µM (active).

Regarding `Cc1ccc(OCCn2c(CCNC(=O)c3cccnc3)nc3ccccc32)cc1`, the Potency result in test [1], in test [2], in test [3], in [4], in test [5] and in [7] was “inactive” each time.

`COc1cccc(OC)c1C1=Nn2c(nnc2-c2ccccc2C)SC1`: the Potency result in [1], in [2], in test [3], in test [4] and in [5] was “inactive” throughout.

On to `COc1ccc(C2Nc3ccccc3C(=O)N2Cc2ccccc2)cc1COc1ccc(C(N)=O)cc1` (stereo not given), for which the Potency in [1] is 5.62 µM (active); in test [2], 2.83 µM (active); in test [4], 14.1 µM (active). Also, the Potency result in [3] and in [5] was “inactive” in each case.

`Cc1nnc(-c2cnn(C)c2N)n1CCc1ccccc1`: the Potency result in test [1], in [2], in [3], in test [4], in [5] and in test [7] was “inactive” in each case.

For the compound `S=C(Nc1cc(Cl)ccn1)N1CCN(c2cccc(Cl)c2Cl)CC1`, the Potency in test [1] was 15.8 µM (active); in [2] it was 3.98 µM (active); in test [4] it was 25.2 µM (active); in [7] it was 3.18 µM (active). The Potency result in [3] and in test [5] was “inactive” throughout.

As for `COc1cc([C@@H](O[C@@H]2O[C@H](CO)[C@@H](O)[C@H](O)[C@H]2O)[C@@H]2CO[C@H](c3ccc(O)c(OC)c3)[C@H]2CO)ccc1O`, the Potency result in test [1], in test [2], in [3], in [4] and in [7] was “inactive” each time.

In the case of `COc1cccc(CCC(=O)NCCc2nc3ccccc3n2CCOc2ccc(C)cc2)c1`, the Potency result in [1], in test [2], in test [3], in [4] and in test [5] was “inactive” throughout. Further, in [7], the Potency was 6.34 µM (active).

On to `COc1ccc(C2Nc3ccccc3C(=O)N2Cc2ccccc2)cc1COc1cccc(C(F)(F)F)c1` (stereo not given), for which the Potency result in test [1], in test [2], in test [3], in test [5] and in test [7] was “inactive” each time. Moreover, the Potency in test [4] was 20.1 µM (active).

In the case of `COc1cc(/C=C/C(=O)OC[C@H]2O[C@H](O[C@]3(CO)O[C@H](CO)[C@@H](O)[C@@H]3O)[C@H](O)[C@@H](O)[C@@H]2O)cc(OC)c1O`, the Potency result in [1], in test [2], in test [3], in [4] and in test [7] was “inactive” in each case.

For the compound `COc1ccc(CCCN2CCC(COC(c3ccccc3)c3ccccc3)CC2)cc1`, the Potency result in [1], in [2], in test [3], in [4], in test [5] and in [7] was “inactive” throughout.

In the case of `CCCCN(C)C(=O)Cn1nc(-c2ccncc2)ccc1=O`, the Potency entry in [1], in test [2], in test [3], in [4] and in test [5] was “inactive” throughout.

`NC(=O)C[C@H](N)C(=O)Nc1ccc(Cl)cc1C(=O)c1ccc[nH]1`: the Potency result in test [1], in test [2], in test [3], in [4], in [5] and in [7] was “inactive” in each case.

With `CC1CC(O)CC(C)(C)C1(O)CCO` (stereo not given), the Potency result in test [1], in test [2], in test [3], in test [4] and in test [7] was “inactive” each time.

Consider `O=C(O)CSc1cc(NS(=O)(=O)c2ccc(Br)cc2)c2ccccc2c1O`, for which the Potency in test [1] was 1.79 µM (active); in test [3], 7.08 µM (active); in [4] it was 0.4 µM (active); in [5], 0.631 µM (active); in [7], 0.565 µM (active). Further, the Potency entry in test [2] is “inactive”.

On to `O=[N+]([O-])c1ccccc1CSc1nc2ncc(Br)cc2[nH]1`, for which the Potency entry in [1], in [2], in test [3], in test [4] and in test [5] was “inactive” throughout. Besides, the Potency in [7] is 12.7 µM (active).

`CC(C)c1ccccc1-c1nc2c(c(NCc3ccc(-c4cccnc4)cc3)n1)CCNC2`: the Potency result in test [1], in [2], in test [3], in test [4], in test [5] and in test [7] was “inactive” in each case.
